# Measurements: the supplement of paper PMC4466140
# Key:
# Assay in all cases: SPOT peptide array binding signal intensity (averaged, normalized) (arbitrary units (background-subtracted, floor 0; scale differs between SH3 domains)); higher = stronger binding of the SH3 domain to the peptide
# AgAbp1 = biological target: AgAbp1
# Method in brief: (§1)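 Spot intensities were captured after detection with anti-GST antibody, an HRP-linked anti-mouse secondary and luminol, and quantified with Genespotter. The probes were GST-fused SH3 domains from four yeast species, produced in E. coli BL21(DE3), purified on glutathione Sepharose and incubated at 10 μg/ml overnight at 4°C on cellulose-bound synthetic 15-mer peptides with cysteines replaced by serines. Binding signal is the normalized, background-subtracted spot intensity averaged over replicates, and its arbitrary units differ between domains.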
# AgBbc1 = biological target: AgBbc1
# Method in brief: as §1
# AgBem1-D1 = biological target: AgBem1-D1
# Method in brief: as §1
# AgBzz1-D1 = biological target: AgBzz1-D1
# Method in brief: as §1
# AgBzz1-D2 = biological target: AgBzz1-D2
# Method in brief: as §1
# AgCyk3 = biological target: AgCyk3
# Method in brief: as §1
# AgFus1 = biological target: AgFus1
# Method in brief: as §1
# AgHof1 = biological target: AgHof1
# Method in brief: as §1
# AgHse1 = biological target: AgHse1
# Method in brief: as §1
# AgLsb1 = biological target: AgLsb1
# Method in brief: as §1
# AgLsb4 = biological target: AgLsb4
# Method in brief: as §1
# AgMyo5 = biological target: AgMyo5
# Method in brief: as §1
# AgNbp2 = biological target: AgNbp2
# Method in brief: as §1
# AgRvs167 = biological target: AgRvs167
# Method in brief: as §1
# AgSho1 = biological target: AgSho1
# Method in brief: as §1
# AgSla1-D1-D2 = biological target: AgSla1-D1-D2
# Method in brief: as §1
# AgSla1-D3 = biological target: AgSla1-D3
# Method in brief: as §1
# CaAbp1-D1 = biological target: CaAbp1-D1
# Method in brief: as §1
# CaAbp1-D2 = biological target: CaAbp1-D2
# Method in brief: as §1
# CaBbc1 = biological target: CaBbc1
# Method in brief: as §1
# CaBem1-D1 = biological target: CaBem1-D1
# Method in brief: as §1
# CaBzz1-D1 = biological target: CaBzz1-D1
# Method in brief: as §1
# CaBzz1-D2 = biological target: CaBzz1-D2
# Method in brief: as §1
# CaCyk3 = biological target: CaCyk3
# Method in brief: as §1
# CaFus1 = biological target: CaFus1
# Method in brief: as §1
# CaHof1 = biological target: CaHof1
# Method in brief: as §1
# CaHse1 = biological target: CaHse1
# Method in brief: as §1
# CaLsb1 = biological target: CaLsb1
# Method in brief: as §1
# CaLsb4 = biological target: CaLsb4
# Method in brief: as §1
# CaMyo5 = biological target: CaMyo5
# Method in brief: as §1
# CaNbp2 = biological target: CaNbp2
# Method in brief: as §1
# CaRvs167 = biological target: CaRvs167
# Method in brief: as §1
# CaRvs167-3 = biological target: CaRvs167-3
# Method in brief: as §1
# CaSho1 = biological target: CaSho1
# Method in brief: as §1
# CaSla1-D1-D2 = biological target: CaSla1-D1-D2
# Method in brief: as §1
# CaSla1-D3 = biological target: CaSla1-D3
# Method in brief: as §1
# ScAbp1 = biological target: ScAbp1
# Method in brief: as §1
# ScBbc1 = biological target: ScBbc1
# Method in brief: as §1
# ScBem1-D1 = biological target: ScBem1-D1
# Method in brief: as §1
# ScBzz1-D1 = biological target: ScBzz1-D1
# Method in brief: as §1
# ScBzz1-D2 = biological target: ScBzz1-D2
# Method in brief: as §1
# ScCyk3 = biological target: ScCyk3
# Method in brief: as §1
# ScFus1 = biological target: ScFus1
# Method in brief: as §1
# ScHof1 = biological target: ScHof1
# Method in brief: as §1
# ScHse1 = biological target: ScHse1
# Method in brief: as §1
# ScLsb1 = biological target: ScLsb1
# Method in brief: as §1
# ScLsb2 = biological target: ScLsb2
# Method in brief: as §1
# ScLsb3 = biological target: ScLsb3
# Method in brief: as §1
# ScLsb4 = biological target: ScLsb4
# Method in brief: as §1
# ScMyo3 = biological target: ScMyo3
# Method in brief: as §1
# ScMyo5 = biological target: ScMyo5
# Method in brief: as §1
# ScNbp2 = biological target: ScNbp2
# Method in brief: as §1
# ScPex13 = biological target: ScPex13
# Method in brief: as §1
# ScRvs167 = biological target: ScRvs167
# Method in brief: as §1
# ScSho1 = biological target: ScSho1
# Method in brief: as §1
# ScSla1-D1-D2 = biological target: ScSla1-D1-D2
# Method in brief: as §1
# ScSla1-D3 = biological target: ScSla1-D3
# Method in brief: as §1
# SpAbp1-D1 = biological target: SpAbp1-D1
# Method in brief: as §1
# SpBbc1 = biological target: SpBbc1
# Method in brief: as §1
# SpBzz1-D1 = biological target: SpBzz1-D1
# Method in brief: as §1
# SpBzz1-D2 = biological target: SpBzz1-D2
# Method in brief: as §1
# SpCyk3 = biological target: SpCyk3
# Method in brief: as §1
# SpHof1 = biological target: SpHof1
# Method in brief: as §1
# SpHof1-2 = biological target: SpHof1-2
# Method in brief: as §1
# SpHof1-3 = biological target: SpHof1-3
# Method in brief: as §1
# SpHse1 = biological target: SpHse1
# Method in brief: as §1
# SpLsb1 = biological target: SpLsb1
# Method in brief: as §1
# SpLsb4 = biological target: SpLsb4
# Method in brief: as §1
# SpMyo1 = biological target: SpMyo1
# Method in brief: as §1
# SpNbp2 = biological target: SpNbp2
# Method in brief: as §1
# SpPex13 = biological target: SpPex13
# Method in brief: as §1
# SpRvs167 = biological target: SpRvs167
# Method in brief: as §1
# SpSla1-D1-D2 = biological target: SpSla1-D1-D2
# Method in brief: as §1
# SpSla1-D3 = biological target: SpSla1-D3
# Method in brief: as §1
binder,measurement,setting,value
QTREPNEPPPPSPAM,SPOT peptide array binding signal intensity,AgAbp1,≤ 0
same,SPOT peptide array binding signal intensity,AgBbc1,≤ 0
same,SPOT peptide array binding signal intensity,AgBem1-D1,≤ 0
same,SPOT peptide array binding signal intensity,AgBzz1-D1,1.5
same,SPOT peptide array binding signal intensity,AgBzz1-D2,4
same,SPOT peptide array binding signal intensity,AgCyk3,≤ 0
same,SPOT peptide array binding signal intensity,AgFus1,≤ 0
same,SPOT peptide array binding signal intensity,AgHof1,2.5
same,SPOT peptide array binding signal intensity,AgHse1,≤ 0
same,SPOT peptide array binding signal intensity,AgLsb1,≤ 0
same,SPOT peptide array binding signal intensity,AgLsb4,≤ 0
same,SPOT peptide array binding signal intensity,AgMyo5,1420
same,SPOT peptide array binding signal intensity,AgNbp2,≤ 0
same,SPOT peptide array binding signal intensity,AgRvs167,0.667
same,SPOT peptide array binding signal intensity,AgSho1,≤ 0
same,SPOT peptide array binding signal intensity,AgSla1-D1-D2,≤ 0
same,SPOT peptide array binding signal intensity,AgSla1-D3,≤ 0
same,SPOT peptide array binding signal intensity,CaAbp1-D1,≤ 0
same,SPOT peptide array binding signal intensity,CaAbp1-D2,≤ 0
same,SPOT peptide array binding signal intensity,CaBbc1,≤ 0
same,SPOT peptide array binding signal intensity,CaBem1-D1,≤ 0
same,SPOT peptide array binding signal intensity,CaBzz1-D1,8
same,SPOT peptide array binding signal intensity,CaBzz1-D2,≤ 0
same,SPOT peptide array binding signal intensity,CaCyk3,≤ 0
same,SPOT peptide array binding signal intensity,CaFus1,6.5
same,SPOT peptide array binding signal intensity,CaHof1,0.25
same,SPOT peptide array binding signal intensity,CaHse1,0.75
same,SPOT peptide array binding signal intensity,CaLsb1,0.25
same,SPOT peptide array binding signal intensity,CaLsb4,≤ 0
same,SPOT peptide array binding signal intensity,CaMyo5,108
same,SPOT peptide array binding signal intensity,CaNbp2,≤ 0
same,SPOT peptide array binding signal intensity,CaRvs167,1.67
same,SPOT peptide array binding signal intensity,CaRvs167-3,≤ 0
same,SPOT peptide array binding signal intensity,CaSho1,≤ 0
same,SPOT peptide array binding signal intensity,CaSla1-D1-D2,≤ 0
same,SPOT peptide array binding signal intensity,CaSla1-D3,0.5
same,SPOT peptide array binding signal intensity,ScAbp1,≤ 0
same,SPOT peptide array binding signal intensity,ScBbc1,≤ 0
same,SPOT peptide array binding signal intensity,ScBem1-D1,≤ 0
same,SPOT peptide array binding signal intensity,ScBzz1-D1,7
same,SPOT peptide array binding signal intensity,ScBzz1-D2,≤ 0
same,SPOT peptide array binding signal intensity,ScCyk3,≤ 0
same,SPOT peptide array binding signal intensity,ScFus1,≤ 0
same,SPOT peptide array binding signal intensity,ScHof1,1
same,SPOT peptide array binding signal intensity,ScHse1,≤ 0
same,SPOT peptide array binding signal intensity,ScLsb1,0.5
same,SPOT peptide array binding signal intensity,ScLsb2,≤ 0
same,SPOT peptide array binding signal intensity,ScLsb3,13.5
same,SPOT peptide array binding signal intensity,ScLsb4,1.5
same,SPOT peptide array binding signal intensity,ScMyo3,2210
same,SPOT peptide array binding signal intensity,ScMyo5,1580
same,SPOT peptide array binding signal intensity,ScNbp2,≤ 0
same,SPOT peptide array binding signal intensity,ScPex13,1.75
same,SPOT peptide array binding signal intensity,ScRvs167,1.33
same,SPOT peptide array binding signal intensity,ScSho1,2
same,SPOT peptide array binding signal intensity,ScSla1-D1-D2,1.5
same,SPOT peptide array binding signal intensity,ScSla1-D3,≤ 0
same,SPOT peptide array binding signal intensity,SpAbp1-D1,≤ 0
same,SPOT peptide array binding signal intensity,SpBbc1,≤ 0
same,SPOT peptide array binding signal intensity,SpBzz1-D1,≤ 0
MTKTPETSPPKRPMG,SPOT peptide array binding signal intensity,CaNbp2,40.5
same,SPOT peptide array binding signal intensity,CaRvs167,17.8
same,SPOT peptide array binding signal intensity,CaRvs167-3,≤ 0
same,SPOT peptide array binding signal intensity,CaSho1,10.5
same,SPOT peptide array binding signal intensity,CaSla1-D1-D2,210
same,SPOT peptide array binding signal intensity,CaSla1-D3,106
same,SPOT peptide array binding signal intensity,ScAbp1,≤ 0
same,SPOT peptide array binding signal intensity,ScBbc1,0.5
same,SPOT peptide array binding signal intensity,ScBem1-D1,≤ 0
same,SPOT peptide array binding signal intensity,ScBzz1-D1,1
same,SPOT peptide array binding signal intensity,ScBzz1-D2,6
same,SPOT peptide array binding signal intensity,ScCyk3,≤ 0
same,SPOT peptide array binding signal intensity,ScFus1,≤ 0
same,SPOT peptide array binding signal intensity,ScHof1,1.25
same,SPOT peptide array binding signal intensity,ScHse1,18.5
same,SPOT peptide array binding signal intensity,ScLsb1,6.5
same,SPOT peptide array binding signal intensity,ScLsb2,2.5
same,SPOT peptide array binding signal intensity,ScLsb3,45.5
same,SPOT peptide array binding signal intensity,ScLsb4,10
same,SPOT peptide array binding signal intensity,ScMyo3,1860
same,SPOT peptide array binding signal intensity,ScMyo5,462
same,SPOT peptide array binding signal intensity,ScNbp2,25
same,SPOT peptide array binding signal intensity,ScPex13,24.2
same,SPOT peptide array binding signal intensity,ScRvs167,7.17
same,SPOT peptide array binding signal intensity,ScSho1,≤ 0
same,SPOT peptide array binding signal intensity,ScSla1-D1-D2,62.5
same,SPOT peptide array binding signal intensity,ScSla1-D3,65.2
same,SPOT peptide array binding signal intensity,SpAbp1-D1,3
same,SPOT peptide array binding signal intensity,SpBbc1,0.5
same,SPOT peptide array binding signal intensity,SpBzz1-D1,30.5
same,SPOT peptide array binding signal intensity,SpBzz1-D2,1.25
same,SPOT peptide array binding signal intensity,SpCyk3,1
same,SPOT peptide array binding signal intensity,SpHof1,18.5
same,SPOT peptide array binding signal intensity,SpHof1-2,18.2
same,SPOT peptide array binding signal intensity,SpHof1-3,≤ 0
same,SPOT peptide array binding signal intensity,SpHse1,13
same,SPOT peptide array binding signal intensity,SpLsb1,2.5
same,SPOT peptide array binding signal intensity,SpLsb4,285
same,SPOT peptide array binding signal intensity,SpMyo1,446
same,SPOT peptide array binding signal intensity,SpNbp2,5.5
same,SPOT peptide array binding signal intensity,SpPex13,≤ 0
same,SPOT peptide array binding signal intensity,SpRvs167,18.5
same,SPOT peptide array binding signal intensity,SpSla1-D1-D2,4
same,SPOT peptide array binding signal intensity,SpSla1-D3,17
